In PubChem BioAssay AID624132 (Broad Institute, 2012):
The whole screen tested about 1,600 compounds, of which about 1,500 (94%) were called active. So high a share suggests a set chosen from earlier hits. The list is a sample of the results. Measured potencies and affinities stand elsewhere. Records with an inconclusive call do not appear.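 How the source made its calls: active means signal drop with fitted half-maximal concentration at most twice the top valid dose for that sample; inconclusive means flat fit between 30 and 70% inhibition, or poor curve fit; inactive means the rest.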

Experiment: Shn3 3'UTR reporter inhibitors, dose response, cell-based, Clone20 osteoblasts, firefly luciferase, cherry-picked (AID 624132)
Settings: Clone20 osteoblast Shn3 3'UTR firefly luciferase, 24 h; series mostly up to 35 µM; activity change, negative = inhibition: at the top concentration

Activity change, negative = inhibition, inactive:
CC(Cc1cccs1)NC(=O)Nc1ccc(F)cc1 (stereo not given) -3.91%, CCN1C(=O)[C@H]2[C@@H](c3ccc(-c4ccc(OC)cc4)cc3)N3CCC[C@@]3(C(=O)OC)[C@H]2C1=O -16.5%, COc1ccc(N(C)C(=O)c2ccc3snnc3c2)cc1 -3.31%, CC(=O)N1N=C(c2ccccc2)OC1c1ccc([N+](=O)[O-])s1 (stereo not given) -37.6%, Fc1ccccc1N1CCN(Cc2nc(-c3ccccc3)no2)CC1 24.1%, O=C(COC(=O)/C=C/c1ccc(OC(F)F)cc1)Nc1ccc2[nH]c(=O)[nH]c2c1 -5.42%, CCOc1ccc(NS(=O)(=O)c2cc(C(=O)NCCN3CCOCC3)ccc2C)cc1 11.4%, COCc1nn2c(N)c(C#N)cnc2c1-c1ccccc1 11.5%, NC(=O)NC(CC(=O)NCCc1ccccn1)c1ccccc1Cl (stereo not given) 2.62%, CCOC(=O)c1[nH]c(C)c(/C(O)=C2\C(=O)C(=O)N(CCCN3CCOCC3)C2c2cccs2)c1C (stereo not given) 29.2%, Cc1cc(-n2c(C)cc(C(=O)CSc3nncn3C)c2C)no1 21.8%, CSCCC(NC(=O)c1ccccc1)C(=O)OCC(=O)N(C)CCC#N (stereo not given) 5.19% [at 8 µM], COc1ccc(C(=O)OCC(=O)Nc2ccc3[nH]c(=O)[nH]c3c2)cc1 6.22%, Cc1csc(=O)n1CCC(=O)N(C)Cc1c(F)cccc1Cl 6.18%, COc1ccc(C(=O)OCC(=O)Nc2ncc([N+](=O)[O-])s2)cc1OC 21.4%, OC(c1ccccc1)C(O)C(c1ccccc1)N1CCCCC1 (stereo not given) -2.22%, CCCOc1ccc2oc(=O)c3c(c2c1)CCCN3C(=O)CN1CCN(c2ncccn2)CC1 125%, COc1ccc(N2C(=O)C(CC(=O)Nc3ccccc3)N(Cc3ccc(OC)c(OC)c3)C2=O)cc1 (stereo not given) 7.36%, CSc1cccc(NC(=O)N2CCCC(CNS(=O)(=O)Cc3ccccc3)C2)c1 (stereo not given) -20.4%, CCn1cc(CNCc2cn(-c3ccccc3C)nc2-c2ccc(OC)c(F)c2)cn1 -3.08%, CC(C)(C)N(Cc1ccccc1)C(=O)COC(=O)CCc1c[nH]c2ccccc12 -6.52%, Oc1c(C(c2cccs2)N2CCC3(CC2)OCCO3)sc2ncnn12 (stereo not given) -5.82%, COc1ccc(S(=O)(=O)NCCC(=O)OCC(=O)NC2CC2)cc1 79.6%, CC1=NN(c2cccc([N+](=O)[O-])c2)C(=O)C1 4.22%, CN=C1c2cc3cc(OC)ccc3n2CCN1Cc1ccccc1 -18.3%, Cc1noc(C)c1COC(=O)[C@@H](NC(=O)c1ccccc1)C(C)C -11.5%, CCCCC[C@H]1CN(Cc2ccc(OC)cc2)C(=O)[C@@H]1CC(=O)NCc1ccccc1 -56.9%, Cc1ccc(NC(=O)CN(C)C(=O)COc2cc(F)ccc2[N+](=O)[O-])cc1 -9.91%, Cc1cc(C)cc(C(=O)NCC(=O)OCC(=O)NCC(F)(F)F)c1 11.4%, Nc1c(Br)cc2c(c1Br)C(O)c1ccccc1-2 (stereo not given) 27.3%, O=C(CSc1nnc(Nc2ccccc2)s1)NC1CCS(=O)(=O)C1 (stereo not given) 16.4%, CN(C(=O)CSc1nc(-c2cccs2)nc2ccccc12)C1CCS(=O)(=O)C1 (stereo not given) -7.83%, CN(CC(=O)NCc1ccc2c(c1)OCO2)S(=O)(=O)c1ccc(Br)s1 -3.96%, Cn1cccc1Cc1nnc(SCC(=O)NCCc2ccccc2)n1-c1ccc(F)cc1 -16.1%, O=C(NC(NC(=S)Nc1c(Cl)cc(Cl)cc1Cl)C(Cl)(Cl)Cl)OCc1ccccc1 (stereo not given) -68.3%, COc1ccc(-c2nnn(CC(=O)Nc3ccc4c(c3)OCCO4)n2)cc1OC -6.19%, O=C(CSc1nc(C(F)(F)F)cc(=O)[nH]1)N1CCCC1 -20.5%, Cc1nc2ncnn2c(C)c1Cc1cccc(F)c1 -14.1%, CCOC(=O)C1CCN(C(=O)C(C)N(c2ccc(Oc3ccccc3)cc2)S(C)(=O)=O)CC1 (stereo not given) -14.2%, CCOc1ccc(Br)cc1C1=CC(=O)C[C@H](c2ccc(OC)cc2)C1 -22.4%, COc1ccccc1-n1ccnc(SCC(=O)NCc2ccccc2Cl)c1=O -16.1%, Cc1ccc(NC(=O)NCCCN2CCOCC2)cc1 12.6%, Nc1cc(=O)[nH]c(SCC(=O)Nc2cccc([N+](=O)[O-])c2)n1 10.6%, CCOC(=O)C1=C(C)N(CCCC(=O)O)C(=O)NC1c1ccc2ccccc2c1 (stereo not given) 6.64%, CCc1c(O)nc(SCC(=O)Nc2ccccc2)n(-c2ccccc2)c1=O 15.3%, O=C(CN1C(=O)C2CCCCC2C1=O)NC1CCCc2ccccc21 (stereo not given) 8.86%, Cc1cc(Sc2ccc([N+](=O)[O-])cn2)ccc1Br 22%, Cc1ccc(S(=O)(=O)N2CCCCC2)cc1NS(=O)(=O)c1ccccc1F -79.1%, O=c1c2ccccc2c(C=Nc2ccccc2O)c(O)n1-c1nccs1 -5.72%, COc1ccccc1-n1c(SCC(=O)Nc2cc(C)on2)nc2c(c1=O)SCC2 -19.3%, O=S(=O)(c1ccc(Cl)cc1)n1ccc2cccnc21 -26.5%, O=C(NCCCn1ccnc1)C(=O)NCC1OCCCN1S(=O)(=O)c1ccccc1 (stereo not given) 3.7%, O=C(NCCNC(=O)Oc1cccc2ccccc12)Oc1cccc2ccccc12 48.5%, O=C(CSc1nc2ncc(Cl)cc2[nH]1)N1CCOCC1 17.4%, C[C@@H]1CC=C[C@H]2[C@H]1C(=O)N(Cc1ccccc1)[C@H]2c1cccc([N+](=O)[O-])c1 -18.7%, CC(=O)Nc1sc2c(c1-c1nc3ccccc3s1)CCN(C(C)C)C2 -66.9%, COc1cc(C(=O)OCC(=O)NC2CCCCCC2)ccc1OCC(C)C -25.6%, Cc1ccc(NC(=O)C2CCCN(S(=O)(=O)c3c(C)noc3C)C2)cc1 (stereo not given) 59.3%, CCO[C@@H]1OC(C(=O)NC2CC2)=C[C@H](c2coc3ccccc3c2=O)[C@H]1CCCO 0.737%, O=C(Nc1cccc(S(=O)(=O)NC2=NCCC2)c1)C1CC(=O)N(c2ccc3c(c2)OCCO3)C1 (stereo not given) 0.562%, CCOC(=O)CNC(=O)C1(NC(=O)CNC(=O)OCc2ccccc2)CCCC1 38.8%, O=C(NNc1ccccc1)C(=O)NNS(=O)(=O)c1ccc(CCCl)cc1 -0.537%, Cc1ccc(C(=O)N2CCN(C)CC2)cc1S(=O)(=O)N1CCCCCC1 -10.2%, CCN(CC)S(=O)(=O)c1ccc(N(C)Cc2cccc(OC)c2OC)nc1 -35.1%, Cc1cc(C(=O)Cn2cnc3cc(F)ccc3c2=O)c(C)n1C1CC1 -59.4%, COc1ccc(S(=O)(=O)N2CCOCC2)cc1NC(=O)COC(=O)CC1CC2CCC1C2 (stereo not given) -38%, COc1cc(OC)cc(C(=O)OCC(=O)Nc2ccc(F)cc2F)c1 -2.85%, Fc1ccccc1N=C1NN=C(c2ccccc2)CS1 -45%, Nc1nc(=S)[nH]c2c1C1(CCCCC1)Cc1ccccc1-2 15.5%, CCCCCCC#Cc1ccc2c(c1)COc1c3ccccc3nn1-2 57%, O=C1N/C(=C/c2ccc(N3CCOCC3)o2)C(=O)N1c1ccccc1 38.1%, Cc1ccccc1N/C(=N/S(=O)(=O)c1ccccc1)c1ccc(F)cc1 -1.16%, C[C@@H]1CN([C@H](C)CO)C(=O)c2cc(Br)cnc2O[C@H]1CN(C)C(=O)Cc1ccncc1 -2.88%, C[C@@H]1CN([C@H](C)CO)C(=O)CCCn2nncc2CO[C@H]1CN(C)S(=O)(=O)c1ccc2c(c1)OCCCO2 -2.03%, Cc1cc(C)n(-c2cc(-n3nc(C)cc3C)ncn2)n1 -6.51%, OCCNc1nc(Nc2ccc(Cl)cc2)nc(N2CCCC2)n1 -42.6%, COc1c(C)cc(C(=O)C2CCCN(C(=O)c3cccc(-n4cccn4)c3)C2)cc1C (stereo not given) -0.537%, CC1CCN(C(=O)c2ccc(N3C(=O)C4CCC(C)CC4C3=O)cc2)CC1 (stereo not given) 12%, O=C(Cc1ccccc1)NCCS(=O)c1ccc(Cl)cc1 (stereo not given) 12.2%, CSc1nnc(-c2ccco2)n1-c1ccccc1 -27%, CCn1nnc2cc(C(=O)Nc3cc(Cl)ccc3C)ccc21 7.36%, O=C(CSc1nc2[nH]ncc2c(=O)[nH]1)Nc1ccccc1C(F)(F)F 3.2%, CC(C)c1c(O)c2c(n(-c3ccccc3)c1=O)CCCC2 -1.82%, Cc1ccc(C(=O)Nc2ccc3c(c2)C(=O)N(CC2CCCO2)C3=O)cc1 (stereo not given) 43.8%, O=C(CCS(=O)(=O)c1ccccc1)Nc1nc2c(s1)CCCC2 25.6%
